What follows are molecules tested against Ras-related C3 botulinum toxin substrate 1 (Homo sapiens) (UniProt P63000) (assay: inhibition of wildtype Rac1 nucleotide loading – biochemical, multiplex bead flow cytometry, dose response (AID 1340)). Conditions: GST-Rac1 beads, Bodipy-FL-GTP binding; at 100 µM (top of the series) unless noted.

| SMILES | GTP binding signal, raw median fluorescence (lower = inhibition) (MCF (arbitrary fluorescence units)) |
| --- | --- |
| CCOC(=O)c1c(-c2ccccc2)csc1NC(=O)/C(C#N)=C/c1ccc(O)c(OC)c1 | 233 |
| COc1ccc(NC(=O)c2cc3nc(-c4ccccc4)cc(C)n3n2)cc1OC | 218 |
| COc1cccc(NC(=O)NCCCN2CCN(c3ccc(F)cc3)CC2)c1 | 255 |
| COc1ccc(CCn2c(C(C)C)nc3c(c(=O)c4ccccc4n3C)c2=O)cc1 | 241 |
| O=C(Nc1nc(-c2cccs2)cs1)c1cc2ccccc2oc1=O | 141 |
| Cc1csc(NC(=O)c2cc(=O)[nH]c3ccc(S(=O)(=O)N4CCOCC4)cc23)n1 | 190 |
| COc1ccc(OC)c(Nc2nc(-c3sc(N)nc3C)cs2)c1 | 179 |
| CCOC(=O)c1nc(Nc2ccc(C(=O)OC)cc2)c2ccccc2n1 | 128 |
| CCOC(=O)c1c(NC(=O)/C=C/c2ccc3c(c2)OCO3)sc(C)c1CC | 256 |
| COc1cc2[nH]c(=S)nc(NCCCOC(C)C)c2cc1OC | 116 |
| O=C(C1CCCO1)N1CCN(C(=S)Nc2ccccc2C(F)(F)F)CC1 (centres undefined) | 208 |
| O=c1c2ccccc2nc2c3ccccc3c(NCCO)nn12 | 165 |
| Cc1ccc(Nc2nc(N)c(C#N)c(CC#N)c2C#N)cc1 | 224 |
| Cn1c(=O)cc(N2CCOCC2)[nH]c1=O | 262 |
| O=[N+]([O-])c1cc(Cc2ccccc2)cc(C=Nc2ccc(N3CCOCC3)cc2)c1O | 0 |
| Cc1cccn2c(=O)c(/C=C3\SC(=S)N(CC(C)C)C3=O)c(NCCCOC(C)C)nc12 | 209 |
| CC(C)c1ccc(C(=O)NC2=NCCS2)cc1 | 204 |
| CCCc1nc2oc3c(=O)[nH]cnc3c2c2c1CCCC2 | 193 |
| O=C(NCCc1c[nH]c2ccccc12)c1cccc(S(=O)(=O)Nc2ccccc2Cl)c1 | 175 |
| O=C(Nn1cc(C(=O)N2CCN(c3ccccc3F)CC2)c2ccccc2c1=O)c1cnccn1 | 197 |

| SMILES | GTP binding signal, raw median fluorescence (lower = inhibition) (MCF (arbitrary fluorescence units)) |
| --- | --- |
| FC(F)(F)c1cccc(NC(=S)NNC(=S)NCc2ccccc2)c1 | 222 |
| COc1ccc(S(=O)(=O)N2CCCCC2)cc1NC(=O)c1ccc([N+](=O)[O-])o1 | 172 |
| O=C(CSc1ccc2nnc(-c3cccs3)n2n1)N1CCCC1 | 178 |
| CC(=O)Nc1ccc(N2C(=O)c3ccc(C(=O)Nc4nnc(SCc5ccc(F)cc5)s4)cc3C2=O)cc1 | 253 |
| NS(=O)(=O)c1ccc(-c2ccc(/C=C3\C(=O)Nc4cc(Cl)ccc43)o2)cc1 | 152 |
| CCCCCN1CC(O)=C(c2nc(-c3ccc(Cl)cc3)cs2)C1=N | 184 |
| O=c1[nH]c2ccc(S(=O)(=O)NCc3ccccc3)cc2[nH]1 | 218 |
| O=S1(=O)N=C(N(CCO)/N=C/c2ccncc2)c2ccccc21 | 114 |
| N#C/C(=C/c1ccc(N2CCCCCC2)o1)c1ccc(Cl)cc1 | 210 |
| CCOc1nnc(C)c2c(C)n(-c3cccc(Cl)c3)nc12 | 312 |
| O=C1c2ccccc2-n2c1nc1ccccc1c2=O | 204 |
| CC(C)(C)NC(=O)CSc1nccn1Cc1ccccc1 | 144 |
| COc1ccc(S(=O)(=O)Cc2ccc(C(=O)N3CCN(c4cc(Cl)ccc4C)CC3)o2)cc1 | 148 |
| NC(=O)N=Nc1c(O)[nH]c2c(Br)cc(Br)cc12 | 213 |
| Cn1cc(C=C2C(=O)CC(C)(C)CC2=O)c2ccccc21 | 180 |
| COc1ccc(-c2nn3c(-c4ccco4)nnc3s2)cc1OC | 143 |
| O=c1/c(=C/c2ccc(CNS(=O)(=O)c3ccccc3)o2)sc2n1CCN=2 | 119 |
| CCc1nnc(NS(=O)(=O)c2ccc(Nc3ccc4nonc4c3[N+](=O)[O-])cc2)s1 | 147 |
| O=C(NC1CC2CCCC(C1)N2C(=O)Nc1ccc(Cl)c(C(F)(F)F)c1)C1CC1 (centres undefined) | 185 |
